The values that follow come from PubChem BioAssay AID738 (SRMLSC, 2007).

Among all 98,000 compounds or so, about 4,900 (5%) were called active. The sample as a whole holds a higher share of actives than the screen did. Unmarked numbers belong to inactive results. No stated cut-off is given here; in the data, active means inhibition above about 30%; inactive means the rest.

The nature of the experiment: growth inhibition of yeast control strain, primary screen, counter-screen for post-Golgi transport modulator project (AID 738). The note with it: efflux-deficient yeast background strain, growth absorbance A615, 16 h; at 10 µM; stronger effect = higher value. Background: The purpose of a counterscreen is to sort out artefacts and off-target activity.
Take `N#Cc1ccc(Oc2cc(C(F)(F)F)nc(-c3ccccn3)n2)cc1`: the inhibition was 1.51%.
The figure for `COc1ccc(CCNC(=O)COC(=O)c2ccc[nH]c2=O)cc1` is 8.99%; for `Cc1ccc(NC(=O)N2CCC(c3nc4c(nnn4Cc4c(F)cccc4Cl)c(=O)[nH]3)CC2)cc1` it is 8.76%; for `Cc1ccc(C(=O)Nc2c(C#N)c(C)c(C)n2Cc2ccccc2)cc1` it is 17.1%.
Turning to `COc1ccc(C(c2nnnn2C2CCCCC2)N2CCN(c3ccccc3F)CC2)cc1` (centres undefined), the inhibition was 50.5% (active).
Turning to `COc1ccc(-c2noc(CSc3ccc(C)cc3)n2)cc1`, the inhibition was 4.57%.
The figure for `COC(=O)c1c(CCl)noc1C(=O)NC(C)C` is -6.4%; for `O=C(Nc1ccc2c(c1)CCC2)c1cccc(S(=O)(=O)N2CCN(c3ccc(F)cc3)CC2)c1` it is 17.8%; for `COc1ccc(-n2nnnc2SCC(=O)Nc2ccccc2)cc1` it is 2.21%.
With `CC(Oc1ccc2ccccc2c1)C(=O)NNC(=S)NC(=O)c1ccco1` (centres undefined), the inhibition is 96.2% (active).
The figure for `CSCc1cc(N2CCOCC2)nc(SCc2ccc(Cl)cc2Cl)n1` is 7.94%.
As to `CC(=O)c1c(C)[nH]c(C(=O)NCc2ccc(C)cc2)c1C`, the inhibition was 5.25%.
The figure for `COc1ccc(CCNC(=O)c2ccco2)cc1` is 14.4%; for `C=CCNC(=S)NNc1ncnc2sc3c(c12)CC(C)(C)OC3` it is 0%.
The figure for `Cc1ccc2c(c1)-c1c(ssc1=S)C(C)(C)N2C(=O)CN1C(=O)c2ccccc2C1=O` is 60.3% (active); for `O=C(Nc1ccc2sc3ccccc3c(=O)c2c1)c1ccccc1Cl` it is -1.51%; for `COc1ccccc1NC(=S)NC(=O)C(C)C` it is 12.3%.
The figure for `O=C(Nc1cccn(Cc2c(Cl)cccc2Cl)c1=O)c1ccc(Cl)cc1` is -8.03%; for `Cc1nnc(NC(=O)Nc2ccc(Cl)c(Cl)c2)s1` it is 3.53%.
With `CC(C)CC(=O)N/C(N)=N/c1nc2ccccc2s1`, the inhibition is 13.9%.
The figure for `CC(C)Cn1c(CN(Cc2ccccc2)Cc2ccccc2)nc2c1c(=O)n(C)c(=O)n2C` is 33.1% (active).
The figure for `CN=C1S/C(=C\c2ccc(Sc3ccc(Cl)cc3)o2)C(=O)N1C` is -6.09%; for `O=C(COc1ccc(Cl)cc1)NCCSc1ccccc1` it is 25.3%; for `O=C(C(c1ccccc1)c1ccccc1)N1CCN(CC(O)COc2ccccc2)CC1` (centres undefined) it is 9.41%.
The figure for `COc1ccccc1N1CCN(C(=O)c2cc(-c3ccc(Cl)c(Cl)c3)on2)CC1` is 2.68%.
On to `Cc1ccc(/C=N\n2c(-c3ccccc3)n[nH]c2=S)s1`, for which the inhibition is 6.75%.
Regarding `COCc1cc(C)nc2sc3c(=O)n(-c4cccc5ccccc45)nnc3c12`, the inhibition is 21.1%.
The figure for `Cc1ccc(NC(=S)NC(=O)c2ccc(-c3ccccc3)cc2)c(C)c1` is 0.3%.
Take `CCCn1c(SCC(N)=O)nnc1C(C)C`: the inhibition is 5.31%.
The figure for `C=CCn1c(N)c(C(=O)OCC(C)C)c2nc3ccccc3nc21` is 9.88%; for `Clc1ccc(-c2nnc(-c3ccccc3)nc2N2CCSCC2)cc1` it is 51% (active).
As to `COc1ccc(CCn2nnnc2C(c2ccccc2)N2CCN(C)CC2)cc1OC` (centres undefined), the inhibition is 22.5%.
The figure for `COc1ccccc1Nc1ncnc2c1oc1ccccc12` is 31.2% (active); for `Cc1c(C#N)c(NC(=O)c2ccccc2)n(Cc2ccccc2)c1C` it is 8.33%.
The figure for `CC(=O)c1cnc(SCCN2C(=O)c3ccccc3C2=O)nc1C` is -2.62%; for `Cc1cc(C)cc(OCc2nnc(SCC(=O)Nc3ccccc3)o2)c1` it is -1.36%.
The figure for `CCCc1cc(-c2n[nH]c(=S)n2Cc2ccccc2)cs1` is 37.9% (active); for `O=C(NC1CCCCC1)N1CCc2[nH]c3ccccc3c2C1` it is -9.69%.
`CCOC(=O)C1=C(C)NC(C)=C(C(=O)OCC)C1c1ccccn1`: the inhibition was -6.97%.
Consider `CC(C)Oc1ccc(CCc2n[nH]c(=S)n2Cc2ccccc2)cc1`, for which the inhibition was -1.67%.
The figure for `CC(Oc1ccc(F)cc1F)C(=O)/C=C/N(C)C` (centres undefined) is -1.04%; for `Clc1ccc(C2CC(c3cccs3)n3ncnc3N2)cc1Cl` (centres undefined) it is 43% (active).
The figure for `CCOC(=O)C1=C(CN2CCc3ccccc32)NC(=O)NC1c1cccc([N+](=O)[O-])c1` (centres undefined) is 1.33%; for `O=C(NC1CCCCC1)C1CCCN(S(=O)(=O)c2cccs2)C1` (centres undefined) it is -12.5%.
The figure for `O=C(/C=C/c1ccccc1)N/C(=C/c1ccccc1)C(=O)Nc1ccccc1O` is 18%.
Consider `FC(F)(F)c1cc(-c2ccco2)nc(NCc2ccc(Cl)cc2)n1`, for which the inhibition was 25.8%.
Turning to `CCN(CC)C(=O)CSc1nnc(-c2cccc(OC)c2)o1`, the inhibition is 2.38%.
Turning to `Cc1nn(C)c(Oc2ccccc2)c1CCNS(=O)(=O)c1ccc(F)cc1`, the inhibition is -2.45%.
The figure for `Cc1ccc(CNC(=O)C2CC(=O)N(C3CCCCCCC3)C2)cc1` (centres undefined) is 11.5%.
Take `CCOc1ccc(-n2c(N)c(C(=O)NCC3CCCO3)sc2=S)cc1` (centres undefined): the inhibition is 3.93%.
The figure for `C=CCOC(=O)C1=C(C)NC(C)=C(C(=O)OCC=C)C1c1cccs1` is 39.5% (active).
For `O=C(CSc1ncnc2c1cnn2CCc1ccccc1)Nc1ccc(F)cc1`, the inhibition was -3.75%.
`CC(C)NC(=O)c1ccccc1S(=O)c1ccccc1C#N` (centres undefined): the inhibition was -5.45%.
As for `O=C(CSCc1ccccc1Cl)NNC(=O)c1ccccc1`, the inhibition is 3.42%.
The figure for `COc1ccc(C(=O)NC(=S)Nc2ccccc2N2CCN(S(C)(=O)=O)CC2)cc1OC` is 31.7% (active); for `CCCCNCc1ccc(SC)cc1` it is 3.73%.
With `Cc1ccc(CNC(=O)COc2ccc(S(=O)(=O)NC(C)C)cc2)cc1`, the inhibition was 36.6% (active).
For `CCn1c(SCC(=O)Nc2ccc(OC)c(OC)c2)nnc1-c1c[nH]c2ccccc12`, the inhibition was 7.39%.
The figure for `Nc1c(-c2cccc(Cl)c2)cnn1-c1cccc([N+](=O)[O-])c1` is 4.05%; for `CCOc1ccc(Cn2c(SCCCCC#N)nc3c2c(=O)n(C)c(=O)n3C)cc1OCC` it is 8.56%.
The figure for `O=S(=O)(N/N=C\c1cccn1-c1ccccc1)c1ccc2ccccc2c1` is 16.6%; for `CCC(c1nnnn1Cc1ccco1)N(CCc1ccccc1)Cc1cc2cccc(C)c2[nH]c1=O` (centres undefined) it is 52.5% (active).
The figure for `CNC(=S)NNC(=O)c1sccc1OCc1ccccc1` is 26.7%; for `CCOC(=O)N1CCN(C(=O)c2ccc(CN(c3ccc(C)c(C)c3)S(C)(=O)=O)cc2)CC1` it is 3.07%.
Consider `COc1ccccc1N1CCN(C(=O)c2cc3c(-c4ccc(Cl)cc4)nn(C)c3s2)CC1`, for which the inhibition was 16.3%.
With `COc1ccc(NC(=O)ON=C2c3ccccc3-c3ccccc32)cc1`, the inhibition is 3.19%.
With `Oc1ccccc1/C=N/n1c(-c2cccs2)n[nH]c1=S`, the inhibition is 7.52%.
The figure for `O=C(c1cccs1)N1CCCC(c2nc(-c3ccc(F)cc3)no2)C1` (centres undefined) is 43.9% (active).
The figure for `CC(C)NS(=O)(=O)c1ccc(OCC(=O)Nc2ccc3c(c2)OCCO3)cc1` is 3.4%; for `COc1ccccc1-c1cc(C(=O)N2CCCCC2)no1` it is 13.9%; for `OC(COc1ccc2c(c1)CCC2)CN1CCN(c2cccc(Cl)c2)CC1` (centres undefined) it is 82.4% (active).
Consider `O=C(NCc1ccccn1)c1cc(-c2ccccc2Cl)on1`, for which the inhibition was 9.87%.
The figure for `CCCCCCn1c(SCC(=O)c2ccccc2)nc2c1c(=O)[nH]c(=O)n2C` is 12.4%.
The figure for `CCCCOc1ccc(C(C)(O)CCN2CCOCC2)cc1` (centres undefined) is 12.6%; for `O=C(Nc1ccn(Cc2ccccc2F)n1)c1ccc(COc2ccc(Cl)cc2Cl)o1` it is 27.6%; for `c1ccc(CSc2nnc(-c3ccco3)n2Cc2ccccc2)cc1` it is 38.6% (active).
The figure for `Cc1ccc(C(=O)N2CCN(C(=O)N3CCOCC3)CC2)cc1` is -1.43%; for `CCC(=O)Nc1ccccc1N1CCN(S(C)(=O)=O)CC1` it is 13.1%; for `COc1cc(C(=O)N2CCN(C/C=C/c3ccccc3)CC2)cc(OC)c1C` it is 8.75%.
On to `COc1ccc(C(=O)N2CCc3cc(OC)c(OC)cc3C2c2cccc([N+](=O)[O-])c2)cc1` (centres undefined), for which the inhibition was 20%.
For `Cc1ccc(-c2noc(CSc3nnc(-c4ccccc4)n3C)n2)cc1`, the inhibition was 22.3%.
The figure for `Cc1cccc(C(=O)Nc2ccccc2-c2nnn(CC(=O)Nc3ccc4c(c3)OCCO4)n2)c1` is 6.95%; for `O=C1Nc2cc(Cl)c(Cl)cc2N(O)N1c1cc(Cl)cc(Cl)c1` it is 33.2% (active); for `O=C(Nc1sc2c(c1-c1nc3ccccc3[nH]1)CCCC2)C1CC1` it is 3.43%.
Regarding `CCCSc1nc2c(c(=O)n(C)c(=O)n2C)n1Cc1ccc(C)cc1`, the inhibition is 51.8% (active).
The figure for `S=C(NCc1cccs1)Nc1ccc(Cl)cc1` is 1.15%; for `O=C(CCN1C(=O)c2ccccc2C1=O)Nc1ccncc1` it is 13.3%; for `Cc1occc1C(=O)NNC(=S)NCC(C)C` it is 3.2%.
As to `CCOC(=O)c1cnc(SC)nc1Sc1ccc(Cl)cc1Cl`, the inhibition is 3.77%.
The figure for `CS(=O)(=O)N1CCN(c2ccc(C(=O)NC3C4CC5CC(C4)CC3C5)cc2[N+](=O)[O-])CC1` (centres undefined) is -2.2%; for `COc1ccccc1N1CCN(Cc2nnnn2CCc2ccccc2)CC1` it is 7.81%; for `O=C(CC(O)(C(F)(F)F)C(F)(F)F)Nc1ccc(Cl)c(Cl)c1` it is 96.9% (active).
Take `Cc1c(NC(=O)/C=C/C(=O)O)cccc1[N+](=O)[O-]`: the inhibition is 6.96%.
Regarding `COCCOC(=O)C1=C(C)NC(=O)NC1c1ccc(Cl)cc1` (centres undefined), the inhibition was 2.51%.
As for `Cc1ccc(C2CC(=O)NC(SCC(=O)OCc3ccccc3)=C2C#N)o1` (centres undefined), the inhibition was 32% (active).
With `Cc1ccc(OCC(O)CN2CCN(CC(O)COc3ccc(C)cc3Cl)CC2)c(Cl)c1` (centres undefined), the inhibition was 94.4% (active).
As to `O=C(COc1ccc(Br)cc1F)NC1CCN(Cc2ccccc2)CC1`, the inhibition was 37.7% (active).
For the compound `O=C(CNC(=O)Cc1ccccc1)NCC(=O)OCC(=O)c1ccccc1Cl`, the inhibition was 13.6%.
On to `CCC1(C)Cc2c(sc3nnn(CC(=O)Nc4ccc(Cl)cc4)c(=O)c23)CO1` (centres undefined), for which the inhibition is 6.74%.

The term inhibition denotes the change of the read-out against control, counted positive when it falls.
